From PubChem BioAssay AID1259343 (VanderVen Lab, College of Veterinary Medicine, Cornell …, 2017)
The whole screen tested about 6,200 compounds, of which about 2,900 (47%) were called active. So high a share suggests a set chosen from earlier hits. Some of the results follow. Unmarked numbers belong to inactive results. Cut-off read from the data, not from the text of the source: active = inhibition above about 50%; inactive = the rest.

Test: Mycobacterium tuberculosis growth inhibition, primary screen (AID 1259343)
Settings: inhibition: at 10 µM, stronger effect = higher value; outcome: 10 uM

Compound | inhibition
Ic1ccc(Nc2nc3nonc3nc2NCc2ccco2)cc1 | 101% (active)
NC(=O)c1ccc2nc(-c3ccc(Oc4ccc(Cl)cc4)cc3)[nH]c2c1 | 64.4% (active)
Cc1csc2cc(C(=O)NC3CC(C)CC(C)(C)C3)cnc12 (stereo unspecified) | 41%
Cc1nn(-c2ccccc2)c2[nH]cc(C(=O)NCc3ccccc3Cl)c(=O)c12 | 31.5%
COc1ccc(C2=NOC(CNCc3cccc(C(F)(F)F)c3)C2)cc1 (stereo unspecified) | 43.6%
COc1ccccc1-c1noc2nc(OCc3ccccc3)ccc12 | 95.3% (active)
CC(C)c1ccc(S(=O)(=O)c2ccc(Cl)cc2)cc1 | -10.2%
O=C1CCc2c(OCc3ncc(-c4cccc(Cl)c4)o3)cccc21 | 39.9%
O=S(=O)(/C=C/c1ccccc1)Nc1ccc(Cl)cc1F | 81.5% (active)
FC(F)(F)c1nnc2sc(Cc3cccc4ccccc34)nn12 | 71.8% (active)
CCN(CC)c1n[nH]c(-c2cccc(Cl)c2)n1 | -6.42%
O=C(Cc1cc(-c2cc3ccccc3o2)on1)NCc1ccco1 | 91.1% (active)
CC(C)(C)C(=O)/C=c1/[nH]c(=O)/c(=C/c2ccc(F)c(Br)c2)s1 | 101% (active)
Cc1cc(OCC(=O)NCc2ccc(-c3ccc(Br)cc3)o2)no1 | 56.9% (active)
COc1ccc2c(c1)OC1(O)COc3cc(OC)c(OC)cc3C1=C2 (stereo unspecified) | 61.7% (active)
CCc1c(C)nc(-c2ccc(OC)cc2)nc1N1CCNCC1 | 42.7%
O=[N+]([O-])c1cc(S(=O)(=O)Nc2cc(Cl)ccc2-n2cncn2)ccc1Cl | 67.4% (active)
N#CC(c1ccc(Cl)cc1Cl)c1cnnc2ccccc12 (stereo unspecified) | -8.73%
O=C(Nc1nnc(C(F)(F)F)s1)C1(c2cccc(Cl)c2)CC1 | 86.3% (active)
CCC(C)[n+]1c(C)cc(C=C2Sc3ccccc3N2CC)cc1C (stereo unspecified) | 84.5% (active)
Cc1ccc(Sc2ccccc2N2CCNCC2)c(C)c1 | 83.7% (active)
FC1(F)Oc2ccc(NCc3nc(-c4ccsc4)no3)cc2O1 | 48.7%

Compound | inhibition
O=C(NCCNc1cccc(C(F)(F)F)n1)c1ccc(O)cc1 | 73.2% (active)
O=C(CN1C(=O)CC2(CCCC2)C1=O)c1ccc(Cl)s1 | -28.2%
COc1ccc(CN2CCN(c3ccc(Oc4ccccc4)cc3)C(=O)C2C)cc1 (stereo unspecified) | 28.7%
Cc1ccc(-c2nsc(C(=O)N3CCCC(C)C3)c2N)cc1 (stereo unspecified) | 47.8%
NC(=S)Cc1nc2ccccc2[nH]1 | 98.2% (active)
O=C1N=c2ccccc2=C1N=Nc1nc(O)c(-c2c(O)[nH]c3ccccc23)s1 | -14%
COCCC(=O)N1CCC(C(=O)Nc2cccc(-c3cccc(Cl)c3)c2)CC1 | 8.7%
CCCCN(C)S(=O)(=O)c1ccc(NC(=O)c2ccc(OC)nc2)cc1 | 88% (active)
CCc1c(C)nc(-c2ccc(C(F)(F)F)cc2)nc1N1CCNCC1 | 61.7% (active)
CC(C)NC(=S)NN=Cc1c(F)c(F)c(F)c(F)c1F | 82.9% (active)
COc1cccc(Oc2ccc3c(C4CC4)noc3n2)c1 | 93% (active)
OC(CN1CCCC1)Cn1c2ccc(Cl)cc2c2cc(Cl)ccc21 (stereo unspecified) | -9.02%
Cc1cc(C2=NNC(=NCc3ccco3)SC2)c(C)n1Cc1ccco1 | -40.5%
CC(C)(CNC(=O)c1ccccn1)c1ccccc1 | 65.7% (active)
CC(C)Cc1noc(-c2ccc(-c3ccc(O)cc3)nc2)n1 | 23.2%
O=C(Nc1cccc(-c2ccc(F)cc2)c1)C1CCCN(Cc2cccnc2)C1 (stereo unspecified) | 47.1%
O=c1cc(CNc2cccc(F)c2)nc2sc3c(n12)CCCC3 | 30.1%
CCOC(=O)c1sc2nc(C)nc(NCC(C)C)c2c1C | -22.6%
O=C(Cc1cc(-c2cc3ccccc3o2)on1)NCCc1ccccc1 | 6.56%
O=C1NC(=S)SC1=Cc1cccc(C(F)(F)F)c1 | 14.4%
O=C1N(c2ccc3c(c2)OCO3)C(c2ccc(Cl)cc2)C1(F)F (stereo unspecified) | 89.3% (active)
OCCN=Cc1cn(-c2ccccc2)nc1-c1ccc(Cl)cc1 | 59.3% (active)

Compound | inhibition
O=C(C=Cc1cccs1)NC1CCCC1 | 21.5%
COC1CCN(c2ccc(-c3nc(CCCc4ccccc4)no3)cn2)CC1 | 51.1% (active)
O=C(CCc1nc2ccccc2o1)N1CC=C(c2ccccc2)CC1 | 29.9%
Clc1ccc(Cl)c(SCCSc2ncn[nH]2)c1 | 23.3%
Cc1cccc(OCC(O)Cn2cnc3ccc(Cl)cc3c2=O)c1 (stereo unspecified) | 86.5% (active)
COc1cccc(NC(=O)N2CCC(Cc3ccc(F)cc3)CC2)c1 | 47.7%
COc1cc(C)c(CN(C)C(=O)CCl)cc1OC | -15.9%
c1cnc(N2CCN(Cc3csc(-c4cccs4)n3)CC2)nc1 | 40.8%
O=C(Nc1ccc(Oc2ccccc2F)cc1)C1CCN(Cc2cccc3c2OCO3)CC1 | 93.3% (active)
CCOc1cc(C2=NN(c3ccc(C)cc3)C(=O)CC2)ccc1O | 6.87%
CCCNC(=O)CN1CCc2cc(Br)ccc21 | 74.1% (active)
COc1ccc(-c2nc3ccccc3c(=O)o2)cc1[N+](=O)[O-] | 83.1% (active)
Cc1ccc(-c2csc(NC(=O)c3c(C)noc3C)n2)s1 | 24.1%
COc1ccc(Cl)cc1C(=O)Nc1cc(C)nn1-c1nc2c(c(=O)[nH]1)CCC2 | 95.5% (active)
Clc1ccc(-c2csc(-c3cnccn3)n2)s1 | 17.5%
COC(=O)C(C)Sc1ncnc2c1nnn2-c1ccc(F)cc1 (stereo unspecified) | 76.7% (active)
COc1ccc(C(=O)Nc2cc(C)nn2-c2nc(C)c(C)c(=O)[nH]2)c(OC)c1 | 26.6%
N#Cc1ccc(NS(=O)(=O)c2ccc(F)c(Cl)c2)nc1 | 27%
CN(C)S(=O)(=O)c1ccc(COc2cccc(Cl)c2)o1 | 49.6%
CC(C)c1nc(CNc2nccc(CCC(F)(F)F)n2)cs1 | 94.8% (active)
CC(C)(C)c1cc2nc(C(=O)O)cc(-c3ccccc3Cl)n2n1 | 58.8% (active)
CC12CCC(CC1=NNc1nc3ccccc3o1)C2(C)C (stereo unspecified) | 83.6% (active)

Compound | inhibition
COC(=O)C1=C(C(=O)OC)SC(=C2C(=S)C(C)(C)Nc3ccccc32)S1 | 27.1%
CCCC[P+](CCCC)(CCCC)Cc1ccc(NC(=O)[C@@H](Cc2ccc3ccccc3c2)NC(=NC2CCCCC2)NC2CCCCC2)cc1 | 95.8% (active)
Cc1cc(NC(=O)CNC(c2ccccn2)C(C)C)ccc1Cl (stereo unspecified) | 79.4% (active)
Cc1cc(C(=O)N2CCC(C(=O)Nc3ccc(Oc4ccccc4F)cc3)CC2)c(C)o1 | inactive
Cn1c(SC2CCCc3ccccc32)nnc1-c1ccco1 (stereo unspecified) | 27.9%
CC(C)c1ccc(S(=O)(=O)NCC2CCCO2)cc1 (stereo unspecified) | -25.1%
COC(=O)c1cc(C)nc(N(C)C)c1C(=O)OC | -14.7%
CCCc1cnc(-c2cnc3ccccc3c2)nc1 | 15.5%
COCC(C)NC(=O)CCc1nnc(CCC2CCCCC2)o1 (stereo unspecified) | inactive
Fc1cc(F)cc(Oc2ccc3c(C4CC4)noc3n2)c1 | 95.3% (active)
Cc1nc(-n2nc(-c3cccs3)cc2NC(=O)c2ccccc2Cl)[nH]c(=O)c1C | 61% (active)
O=C(Nc1ccc2c(c1)Cc1ccccc1-2)C1CCCO1 (stereo unspecified) | 81.9% (active)
COc1cc(C2=NC(=CC3=Cc4ccccc4OC3)C(=O)O2)cc(OC)c1OC | inactive
Cc1ccc(-c2ccc(SCC(N)=O)nn2)cc1C | 37.8%
CNC(=O)Cc1noc(-c2cc3c(s2)CCCCCC3)n1 | 43.5%
CN(CCCOc1ccccc1Cl)S(=O)(=O)NCc1ccccc1 | 56.2% (active)
CSc1nnc(COc2ccccc2Cl)n1C1CC1 | 1.97%
Cc1cc(-c2csc(NC3CCCC3)n2)c(C)n1CC1CCCO1 (stereo unspecified) | 23.4%
C=CCSc1nc(N)c(C#N)c(CC)c1C#N | 58.6% (active)
O=c1cc(-c2ccccc2)oc2cc(O)c(O)cc12 | 95.7% (active)
CC(C)CCNC(=O)c1csc(-c2ccccc2)n1 | -48.7%
CCCc1cc(=O)[nH]c(-n2nc(C)cc2NC(=O)c2cc(OC)cc(OC)c2)n1 | -22.1%

Compound | inhibition
Clc1ccc(-c2nnc(CSc3nncs3)o2)cc1 | 97.2% (active)
O=S(=O)(NC1CCCCCCC1)c1ccccc1F | 29.7%
O=C(Cc1ccccc1O)N1CCc2cc(Br)ccc21 | 23.1%
O=C(Nc1ccc2c(c1)CN(Cc1ccc(-n3cccn3)cc1)CC2)c1ccccn1 | inactive
Cc1cc(NC(=O)c2cccc3ccccc23)n(-c2nc(C)c(C)c(=O)[nH]2)n1 | -30.4%
Cc1ccc(C2=CC(c3ccc(Cl)cc3)n3nnnc3N2)cc1 (stereo unspecified) | 102% (active)
Cc1cc(NC(=O)Cc2cc(-c3cc4ccccc4o3)on2)no1 | -32.2%
Cc1ccc(-c2nnn(Cc3cc(C)on3)n2)cc1 | 57.2% (active)
O=c1c2c(nc3c(-c4cccc5ccccc45)c[nH]n13)CCC2 | 88.6% (active)
O=C(Cc1cc(-c2cc3ccccc3o2)on1)Nc1cccc(F)c1 | 38.6%
O=C(Nc1ccc(N2CCCCC2)cc1)c1ccc(Cl)s1 | 94% (active)
Cc1oc(-c2ccc(-c3ccccc3)cc2)nc1CN(Cc1ccccn1)CC1CCCO1 (stereo unspecified) | -19.8%
CC(C)(C(=O)Nc1ccc(F)cc1)c1ccc2c(c1)OCCO2 | 57.4% (active)
S=C(NCC1CCCCC1)Nc1ccccc1Cl | 89.6% (active)
CC1CCN(c2ncnc3c2cnn3Cc2ccc(Cl)cc2)CC1 | 62.6% (active)
O=C(Nc1ccc(Br)cc1)c1cc(Br)cc(Br)c1O | 101% (active)
CC1NC(=S)N(c2cccc(Oc3ccncc3)c2)C1=O (stereo unspecified) | 11.8%
Clc1ccc(-c2noc(CN3CCN(c4ncnc5ccccc45)CC3)n2)cc1 | 71.1% (active)
